Our source for the relative growth values is the supplement of paper PMC9446081.

In all, about 39,000 compounds went through this assay and about 220 (0.56%) showed activity. What follows is part of a selection rich in actives, with near analogues and random picks from the rest.
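Further: Wild-type cells incubated without shaking, value is the mean of two biological replicates.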

In this test the test system is Escherichia coli K-12 BW25113. Put plainly: relative growth (OD600 normalised to plate interquartile mean) (fraction); higher = less growth inhibition, active = 0.2 or less. The conditions noted are these: 50 µM; LB; incubation time: overnight (16-24 h).
For the compound `CC(C)NC(=O)N[C@H]1CC[C@H](CCN)O[C@@H]1CO`, the relative growth was 0.987 (inactive).

In the case of `Nc1ncn(C2OC(CO)C(O)C2O)c(=O)n1` (stereo not given), the relative growth is 0.05 (active).

For the compound `COc1ccc(NC(=O)Nc2ccc3c(c2)C(=O)N([C@@H](C)CO)C[C@H](C)[C@H](CN(C)S(C)(=O)=O)O3)cc1`, the relative growth was 0.991 (inactive).

With `CCN1CCN(C(=O)NC(C(=O)NC2C(=O)N3C2SC(C)(C)C3C(=O)[O-])c2ccccc2)C(=O)C1=O.[Na+]` (stereo not given), the relative growth was 0.0465 (active).

For the compound `Cc1nnc(NCc2ccccc2)n(N)c1=O`, the relative growth was 0.975 (inactive).

Consider `C[C@H](CO)N1C[C@H](C)[C@H](CN(C)C(=O)c2ccncc2)OCCCC[C@H](C)Oc2ccc(NS(C)(=O)=O)cc2C1=O`, for which the relative growth was 1.02 (inactive).

With `COC(=O)CCC(C)C1CCC2C3C(O)CC4CC(O)CCC4(C)C3CC(O)C12C` (stereo not given), the relative growth was 1.03 (inactive).

Turning to `C[C@H]1CN([C@@H](C)CO)C(=O)c2cc(NS(=O)(=O)c3cccs3)ccc2O[C@@H]1CN(C)Cc1ccc(Cl)c(Cl)c1`, the relative growth was 0.995 (inactive).

For the compound `Cc1cc(C(C)(C)CC(C)(C)C)ccc1OCCOCC[N+](C)(C)Cc1ccccc1.[Cl-]`, the relative growth is 0.0463 (active).

`CCc1nnc(N)[nH]1`: the relative growth is 0.947 (inactive).

Take `CCCCCOc1ccc(-c2cc(-c3ccc(C(=O)N[C@H]4C[C@@H](O)[C@@H](O)NC(=O)[C@H]5[C@@H](O)[C@@H](C)CN5C(=O)[C@H]([C@@H](O)CC(N)=O)NC(=O)[C@H]([C@@H](O)[C@@H](O)c5ccc(O)c(OS(=O)(=O)O)c5)NC(=O)[C@H]5C[C@@H](O)CN5C(=O)[C@H]([C@@H](C)O)NC4=O)cc3)no2)cc1`: the relative growth was 0.952 (inactive).

As for `Cn1nnnc1SCC1=C(C(=O)[O-])N2C(=O)C(NC(=O)C(OC=O)c3ccccc3)C2SC1.[Na+]` (stereo not given), the relative growth was 0.365 (inactive).

Take `C[C@@H]1CCCCO[C@H](CN(C)Cc2ccccc2)[C@@H](C)CN([C@H](C)CO)C(=O)c2cc(NC(=O)C3CCCCC3)ccc2O1`: the relative growth was 0.995 (inactive).

On to `O=C(C[C@@H]1C=C[C@H](NC(=O)c2cnccn2)[C@H](CO)O1)NCc1ccccc1F`, for which the relative growth is 1.03 (inactive).

Turning to `O=c1[nH]c(=O)n(C2CC(O)C(CO)O2)cc1I` (stereo not given), the relative growth is 1.06 (inactive).

With `O=c1[nH]cc(F)c(=O)[nH]1`, the relative growth is 0.196 (active).

On to `C[C@@H]1CN([C@H](C)CO)C(=O)Cc2cc(NC(=O)Nc3ccc(F)cc3)ccc2O[C@@H]1CN(C)S(C)(=O)=O`, for which the relative growth was 0.979 (inactive).

As to `NCc1ccccc1-n1cccn1`, the relative growth was 1 (inactive).

For `Cl.N=C(N)n1cccn1`, the relative growth is 0.042 (active).

Take `NCC1OC(OC2C(N)CC(N)C(O)C2OC2OC(CO)C(O)C2O)C(N)C(O)C1O.O=S(=O)(O)O` (stereo not given): the relative growth is 0.78 (inactive).

For `CC[C@H]1OC(=O)C[C@@H](O)[C@H](C)[C@@H](O[C@@H]2O[C@H](C)C[C@H](N(C)C)[C@H]2O)[C@@H](CC=O)C[C@@H](C)C(=O)/C=C/[C@]2(C)O[C@H]2[C@@H]1C`, the relative growth was 0.149 (active).

As for `C[C@@H]1CN([C@@H](C)CO)S(=O)(=O)c2ccc(C#CC(C)(C)O)cc2O[C@@H]1CN(C)Cc1ccccc1`, the relative growth was 1 (inactive).

Consider `CO[C@@]1(NC(=O)CSC[C@@H](N)C(=O)O)C(=O)N2C(C(=O)O)=C(CSc3nnnn3C)CS[C@@H]21`, for which the relative growth was 1 (inactive).

For the compound `O=C(C[C@@H]1CC[C@H]2[C@@H](COC[C@H](O)CN2C(=O)c2ccccc2F)O1)N1CCN(c2ccccc2)CC1`, the relative growth is 0.976 (inactive).

With `CCCC#Cc1ccc2c(c1)O[C@H](CN(C)Cc1ccc3c(c1)OCO3)[C@H](C)CN([C@H](C)CO)S2(=O)=O`, the relative growth is 1.05 (inactive).

`Nc1ncn([C@@H]2O[C@H](CO)[C@@H](O)[C@H]2O)c(=O)n1`: the relative growth was 0.458 (inactive).

With `COCC1=C(C(=O)OC(C)OC(=O)OC(C)C)N2C(=O)C(NC(=O)C(=NOC)c3csc(N)n3)C2SC1` (stereo not given), the relative growth was 0.551 (inactive).

As to `CN[C@@H]1[C@H](O[C@H]2[C@H](O[C@@H]3[C@@H](O)[C@H](O)[C@@H](NC(=N)N)[C@H](O)[C@H]3NC(=N)N)O[C@@H](C)[C@]2(O)CO)O[C@@H](CO)[C@H](O)[C@H]1O.CN[C@@H]1[C@H](O[C@H]2[C@H](O[C@@H]3[C@@H](O)[C@H](O)[C@@H](NC(=N)N)[C@H](O)[C@H]3NC(=N)N)O[C@@H](C)[C@]2(O)CO)O[C@@H](CO)[C@H](O)[C@H]1O`, the relative growth was 0.11 (active).

Regarding `O=C(Cn1nnc2ccccc2c1=O)Nc1nnc[nH]1`, the relative growth is 0.982 (inactive).

Consider `c1n[nH]nc1SSc1cn[nH]n1`, for which the relative growth is 0.536 (inactive).

As to `COC1C(OC(N)=O)C(O)C(Oc2ccc3c([O-])c(NC(=O)c4ccc(O)c(CC=C(C)C)c4)c(=O)oc3c2C)OC1(C)C.[Na+]` (stereo not given), the relative growth is 0.701 (inactive).

In the case of `O=C(C[C@@H]1C[C@@H]2c3cc(NS(=O)(=O)c4ccc(F)cc4)ccc3O[C@@H]2[C@H](CO)O1)NC1CCCC1`, the relative growth is 0.992 (inactive).

As for `C[C@@H]1CN([C@H](C)CO)C(=O)c2cccc(NS(=O)(=O)c3ccc(Cl)cc3)c2O[C@H]1CN(C)C(=O)Nc1cccc2ccccc12`, the relative growth was 1.02 (inactive).

Take `CCC1OC(=O)C(C)C(OC2CC(C)(OC)C(O)C(C)O2)C(C)C(OC2OC(C)CC(N(C)C)C2O)C(C)(O)CC(C)C(=O)C(C)C(O)C1(C)O.CCCCCCCCCCCCCCCCCC(=O)O` (stereo not given): the relative growth was 0.665 (inactive).

As for `C[C@H](CO)N1C[C@H](C)[C@H](CN(C)S(C)(=O)=O)Oc2c(NC(=O)c3ccc(-c4nccs4)cc3)cccc2C1=O`, the relative growth was 0.995 (inactive).

On to `C[C@@H]1CN([C@@H](C)CO)C(=O)c2cc(NS(=O)(=O)c3cn(C)cn3)ccc2O[C@@H]1CN(C)Cc1ccncc1`, for which the relative growth is 0.994 (inactive).

On to `CC(C)[C@@H](CC[C@@H](C)[C@H]1CC[C@H]2[C@@H]3[C@H](O)C[C@H]4C[C@@H](NCCCNCCCCN)CC[C@]4(C)[C@H]3CC[C@]12C)OS(=O)(=O)O`, for which the relative growth was 0.137 (active).

Regarding `CC1(C)SC2C(N3C(=O)C(c4ccccc4)NC3(C)C)C(=O)N2C1C(=O)[O-].[K+]` (stereo not given), the relative growth is 0.0443 (active).

Consider `CC1=C(C(=O)O)N2C(=O)[C@H](NC(=O)[C@@H](N)c3ccccc3)[C@H]2SC1`, for which the relative growth was 1.02 (inactive).

In the case of `COc1ccc2cc1Oc1ccc(cc1)C[C@H]1c3c(cc4c(c3Oc3cc5c(cc3OC)CCN(C)[C@@H]5C2)OCO4)CCN1C`, the relative growth is 0.993 (inactive).

Turning to `CC(=O)OCC1=C(C(=O)O)N2C(=O)[C@@H](NC(=O)CSc3ccncc3)[C@H]2SC1`, the relative growth is 1.05 (inactive).

Regarding `Oc1ccccc1/N=C/c1ccncc1`, the relative growth was 0.953 (inactive).

With `CCOC(=O)c1c[nH]c(CC(C)=O)nc1=O`, the relative growth was 0.999 (inactive).

On to `N[C@@H](C(=O)N[C@@H]1C(=O)N2C(C(=O)O)=C(Cl)CS[C@H]12)c1ccccc1`, for which the relative growth was 0.0303 (active).

On to `Cc1noc(C)c1S(=O)(=O)Nc1ccc2c(c1)C(=O)N([C@H](C)CO)C[C@@H](C)[C@H](CN(C)C(=O)NC1CCCCC1)O2`, for which the relative growth was 1.01 (inactive).

With `CCC1OC(=O)CC(O)C(C)C(OC2OC(C)C(OC3CC(C)(O)C(O)C(C)O3)C(N(C)C)C2O)C(CC=O)CC(C)C(=O)C=CC(C)=CC1COC1OC(C)C(O)C(OC)C1OC.O=C(O)C(O)C(O)C(=O)O` (stereo not given), the relative growth was 1.09 (inactive).

With `C[C@@H]1CN([C@H](C)CO)C(=O)c2cc(NC(=O)Nc3ccc(F)cc3)ccc2O[C@@H]1CN(C)S(=O)(=O)c1cn(C)cn1`, the relative growth was 1.01 (inactive).

With `CS(=O)(=O)NC[C@@H]1OC[C@@H]2CCN(C(=O)c3ccnnc3)C[C@@H]21`, the relative growth is 1.02 (inactive).

As for `C[C@H](CO)N1C[C@H](C)[C@H](CN(C)S(=O)(=O)c2cccs2)Oc2ncc(-c3cccc(F)c3)cc2C1=O`, the relative growth was 0.97 (inactive).

In the case of `C[C@@H]1CCCCO[C@@H](CN(C)C(=O)Nc2ccc3c(c2)OCO3)[C@@H](C)CN([C@H](C)CO)C(=O)c2cc(NC(=O)Nc3ccc4c(c3)OCO4)ccc2O1`, the relative growth was 1.02 (inactive).
